From PubChem BioAssay
Most compounds without a hit are left out; they make up all but 21% or so of the library.
Cycloheximide cs: counter-screen for Shiga toxin inhibitors: cycloheximide protein synthesis inhibition | cell reporter, cycloheximide protein synthesis inhibition counterscreen | max response, % | AID 2314 | 12% of 300,000 active; in the data active means max response mostly above about 13%, no sharp cut-off; inactive means mostly below about 14%; further: read at 38.3 µM for the half of the compounds with a filed dose; 0% is about no effect
SARS PLpro yeast: inhibitors of SARS-CoV papain-like protease in yeast. AID 485353. 0.19% of 330,000 active. S. cerevisiae expressing SARS-CoV PLpro, growth rescue. Potency, µM (top dose mostly 32.9 µM), for inactives: top-dose activity, positive = growth rescue, hits mostly activators; further: potency means the concentration at half of the fitted maximal effect; 0% is about no effect; nearly all actives have a fitted effect of over 55% in size
Shiga toxin inh: blocks Shiga toxin action in Vero cells; Vero cells, Shiga toxin protein synthesis inhibition reporter; 9.2% of 290,000 active; AID 2315; inhibition, % at 38.7 µM; in the data active means inhibition mostly above about 28%, no sharp cut-off; inactive means mostly below about 43%; further: 0% is about no effect
NS1 function inh: inhibitors of influenza NS1 protein function. Potency, µM (highest dose often 46.1 µM), for inactives: at the top dose activity, positive = more growth. 0.4% of 270,000 active; further: potency means the concentration at half of the fitted maximal effect; actives are rising curves; nearly all actives have a fitted effect of over 50% in size
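S. cerevisiae expressing influenza A NS1, grown in glucose, washed, then diluted 1:100 into pH 6.0 -URA galactose medium with 23 nl compound. Growth recovery read as OD600; NS1-free strain serves as control.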
Pf growth 96h: P. falciparum growth inhibition at 96 hours; AID 504834; 6.9% of 320,000 active; P. falciparum luciferase reporter growth, 96 h; Potency, µM (top dose mostly 28.7 µM), without a hit: top-dose activity change, negative = inhibition, usual class: inhibitors; active means well fitted inhibition curve with a large enough effect; inconclusive means small, poorly fitted or top-dose-only effect, or another doubt; inactive means no such curve, though single readings can be large or run the other way; further: potency means the concentration at half of the fitted maximal effect; on the % scale 0 is the no-effect control and ±100 the full control effect
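Infected RBCs, 2% Hct / 0.05% parasitemia final; luciferase-reporter P. falciparum; cpd 96 h, 37 C, 5% CO2; luciferase detection reagent; luminescence.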
Pf growth 48h: inhibits P. falciparum growth in the first generation, 48 h; Potency, µM (doses to about 28.7 µM), without a hit: top-dose activity change, negative = inhibition, actives largely listed as inhibitors; AID 504832; P. falciparum luciferase growth in erythrocytes, 48 h; 5.9% of 310,000 active; active means well fitted inhibition curve with a large enough effect; inconclusive means small, poorly fitted or top-dose-only effect, or another doubt; inactive means no such curve, though single readings can be large or run the other way; further: potency means the concentration at half of the fitted maximal effect; on the % scale 0 is the no-effect control and ±100 the full control effect
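Erythrocytes infected with P. falciparum carrying an integrated firefly luciferase reporter (2% hematocrit, 0.1% parasitemia final) were exposed to compounds in RPMI 1640 with 0.5% Albumax at 37 C, 5% CO2. Growth inhibition was scored as reduced luminescence.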
Numbers without * were called inactive; ? = inconclusive; . = not tested or not shown; [ ] = dose if it differs, or a comment. Unless noted, the call rests on the fitted dose curve.

SMILES	Cycloheximide cs	SARS PLpro yeast	Shiga toxin inh	NS1 function inh	Pf growth 96h	Pf growth 48h
Cc1ccc(NC(=O)CSc2nnnn2C2CCCC2)cc1S(=O)(=O)N1CCOCC1	.	2.5%	.	.	8.28µM*	?
COC(=O)C1=C(C)NC(C)=C(C(=O)OCCNCc2ccccc2)C1c1cccc([N+](=O)[O-])c1 (stereo not drawn)	-2.1	.	-0.6	.	.	.
CC(=O)c1cc2c(cc1NC(=O)CSc1nc3ccc(C)cc3[nH]1)OCO2	19.7*	15.3%	4.2	2.6%	54.8%	?
Cc1noc(C)c1NC(=O)Nc1ccc2c(c1)C(=O)N([C@H](C)CO)C[C@H](C)[C@@H](CN(C)C(=O)Nc1ccc3c(c1)OCO3)O2	.	-0.3%	.	.	.	.
O=C(COc1ccccc1)n1nc(-c2ccc(Cl)cc2)nc1NCc1ccco1	48.3*	8.0%	26.2*	-5.0%	35.4%	93.7%
CCCNC(=O)/C=C/c1ccc(S(=O)(=O)Nc2ccccc2OC)cc1	4.0	-4.9%	2.1	.	9.28µM*	-23.6%
CC(=O)N1CCC2(CC1)C(C#N)=C(N)Oc1n[nH]c(CSc3ccc(C)cc3)c12	-0.2	0.0%	5.5	-0.8%	6.57µM*	32.4%
Cc1ccc(S(=O)(=O)NCc2ccc(C(=O)N3CCc4ccccc4C3)cc2)cc1	-1.8	0.7%	8.3	-25.1%	6.57µM*	?
Cn1ccc2cc(NC(=O)Nc3cccnc3)ccc21	29.6*	.	48.8*	.	.	.
C=CCn1c(=NC(=O)c2ccc(S(=O)(=O)N3CCc4ccccc4C3)cc2)sc2cc(S(N)(=O)=O)ccc21	-2.8	9.1%	-8.3	11.7%	?	-24.0%
CC(OC(=O)c1ccco1)C(=O)NC1CCCCC1 (stereo not drawn)	-3.3	-3.8%	-19.6	-7.8%	?	8.1%
Cc1ccc2nc3sc(C(=O)Nc4ccc(N5CCOCC5)cc4)c(N)c3cc2c1	23.8*	-4.7%	54.2	2.0%	?	?
CCc1ccc(NC(=O)C2CCCN(S(=O)(=O)c3c(C)[nH]c(=O)[nH]c3=O)C2)cc1 (stereo not drawn)	-1.6	1.0%	-5.2	.	30.5%	?
O=C1CNC(c2ccccc2Cl)c2cc(Br)ccc2N1 (stereo not drawn)	-3.5	4.0%	-31.9	6.0%	4.65µM*	-15.9%
CCC(C(=O)OC)n1cnc2c(nnn2-c2cccc(OC)c2)c1=O (stereo not drawn)	16.3*	-0.9%	38.2	4.3%	22.2%	35.6%
O=C(c1cccc(F)c1)N1CCCC(C(=O)N2CCN(c3ccccc3)CC2)C1 (stereo not drawn)	-1.7	0.4%	-13.5	-1.1%	23.8%	37.8%
Cc1cccc(NC(=O)CNC(=O)COc2cccnc2[N+](=O)[O-])c1C	.	-11.7%	.	.	3.5%	-6.7%
COCCNS(=O)(=O)c1ccc2c(c1)oc(=O)c1cc(S(=O)(=O)NCCOC)ccc12	-1.8	1.3%	-4.9	-3.1%	1.85µM*	?
CC1=C(C(=O)Nc2ccccn2)C(c2ccccc2)n2ncnc2N1 (stereo not drawn)	15.1*	2.8%	11.2	3.0%	3.8%	61.8%
COc1ccccc1Nc1nc(-c2sc(N)nc2C)cs1	13.9*	-6.6%	11.8	4.2%	?	-21.9%
Cc1ccc(/C=N/n2nnnc2N)cc1[N+](=O)[O-]	11.8	-0.6%	6.5	4.2%	?	54.3%
COc1ccc(NC(=O)O/N=C/c2ccc(Br)cc2)cc1	15.2	-0.2%	36.8	-10.4%	204.6%	25.0%
CCOC(=O)c1c(/N=C/N(C)C)sc(/C=N/Nc2ccccc2)c1-c1ccc(Cl)cc1	-4.4	1.2%	-6.2	15.8%	3.29µM*	13.1µM*
O/N=C1\CCCc2c1nc(-c1ccccc1F)n2O	1.1	1.6%	17.9	4.2%	0.2%	29.7%
COc1ccccc1CCN1CCCC(CN(C)C(=O)CCC(N)=O)C1 (stereo not drawn)	-1.5	2.8%	0.8	-15.8%	0.0%	1.5%
SMILES	Cycloheximide cs	SARS PLpro yeast	Shiga toxin inh	NS1 function inh	Pf growth 96h	Pf growth 48h
O=C(NCCSC1CCCCC1)c1ccccc1	30.0*	-1.6%	62.9*	-5.1%	?	?
CCN(CC(=O)NCc1cccs1)C(=O)c1ccc(Cl)c(Cl)c1	.	5.7%	.	.	.	.
COC(CNC(=O)c1ccc(CS(=O)(=O)c2ccc(Br)cc2)o1)OC	-6.4	0.8%	5.5	-0.7%	5.2%	-25.7%[0.00184 µM]
COc1ccc(C(CCN2CCCC2)c2c(OC)cc(OC)c3c(-c4ccccc4)cc(=O)oc23)cc1 (stereo not drawn)	-1.0	12.3%	-15.0	-0.7%	11.7µM*	11.7µM*
C=CCSc1n[nH]c(-c2ccc(OCCC)cc2)n1	50.0*	-15.4%	125.0*	-95.5%	-2.1%	-28.3%
Cc1ccc2occ(CN3CCN(Cc4ccccc4)CC3)c(=O)c2c1	41.6*	-1.2%	61.4*	1.0%	134.1%	59.0%
CCOC(=O)c1cccc(Nc2nc(C)cc(C)n2)c1	13.8*	-2.7%	13.2	-12.4%	-14.2%	25.0%
COc1ccc(CN2C(=O)C(Cc3ccccc3)Nc3ncnc(N4CCCCC4)c32)cc1 (stereo not drawn)	.	1.5%	.	.	11.7µM*	5.22µM*
O=C(COc1ccccc1[N+](=O)[O-])NCC1(N2CCCCC2)CCCCC1	.	-15.7%	.	.	-4.6%	-15.4%
Cc1ccc(-c2nc(NCc3ccco3)n(C(=O)c3ccco3)n2)cc1	42.1*	-0.4%	121.6*	.	18.1%	307.3%
COc1ccc(CN2CCNC(=O)C2CC(=O)N(C)Cc2nccn2C)cc1OC (stereo not drawn)	11.1	1.5%	9.3	1.1%	2.9%	8.7%
O=C(O)/C=C/C(=O)Nc1ccccc1C(=O)Nc1ccccc1	20.1	-0.4%	33.3	1.9%	43.9%	?
COc1ccccc1C(=O)Nc1nnc(C)s1	39.0*	6.1%	81.4*	-49.0%	.	144.8%
Cc1c(C(=O)N2CC[C@@H](N3CCC(O)CC3)[C@H](O)C2)[nH]c2ccc(Cl)cc12	1.3	-5.1%	-3.4	-3.0%	?	19.8%
CNC(=O)NC(=O)Cn1cnc2sc(-c3ccccc3)cc2c1=O	-2.5	0.6%	21.8	-4.0%	68.4%	35.9%
CCOC(=O)c1c(NC(=O)CCS(=O)(=O)c2ccccc2)sc2c1CCN(C(C)C)C2	8.3	0.6%	-3.2	-5.6%	?	?
Cc1ccc(-c2cc(C(F)F)n3ncc(C(=O)N4CCCCC4c4cccnc4)c3n2)cc1 (stereo not drawn)	-0.6	-0.8%	-7.4	-3.4%	4.15µM*	1.65µM*
O=C(c1ccc(Cl)cc1)C1CCN(C(=O)c2ccc(F)cc2)CC1	0.7	-5.4%	2.0	-8.9%	13.1µM*	-10.2%
COc1cc([N+](=O)[O-])ccc1NC(=O)Cn1ccsc1=N	-2.0	1.6%	0.1	4.1%	-1.5%	2.8%
CC(C)Nc1ncnc2c1cnn2-c1ccccc1	23.3*	-40.9%	24.1*	-10.9%	80.9%	170.7%
COc1ccccc1CCN1CCCC(CN(C)C(=O)CCC(=O)N(C)C)C1 (stereo not drawn)	-1.4	0.6%	-6.4	-0.7%	?	-6.2%
O=C(Nc1nnc(CCN2CCCCC2)s1)c1ccccc1	32.8*	-10.1%	39.8	.	-13.0%	84.9%
